Hits are enriched below; roughly 3.5% of the tested compounds scored in any of these assays.
GPR151 activ: human GPR151 activation; PathHunter beta-arrestin GPR151 cells, luminescence; activation, % at 11.2 µM; 650,000 compounds, 1% hits; AID 1508602; in the data active = activation above about 4.9%;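 also: 0% = median of compound wells and 100% = cells with positive control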
Target sequence (Q8TDV0 whole entry, looked up): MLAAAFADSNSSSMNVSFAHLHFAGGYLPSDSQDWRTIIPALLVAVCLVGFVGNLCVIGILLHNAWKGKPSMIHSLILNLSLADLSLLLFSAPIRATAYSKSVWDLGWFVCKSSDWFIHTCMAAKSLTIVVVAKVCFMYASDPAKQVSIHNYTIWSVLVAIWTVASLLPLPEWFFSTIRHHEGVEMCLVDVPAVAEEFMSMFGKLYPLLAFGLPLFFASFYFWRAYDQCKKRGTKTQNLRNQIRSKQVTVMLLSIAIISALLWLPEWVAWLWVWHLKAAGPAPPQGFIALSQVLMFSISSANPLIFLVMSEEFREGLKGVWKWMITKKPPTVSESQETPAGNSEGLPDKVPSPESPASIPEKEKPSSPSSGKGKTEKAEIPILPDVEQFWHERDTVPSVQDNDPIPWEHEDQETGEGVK
TEAD-YAP inh: TEAD-YAP interaction inhibition; HEK-TIYL cells, TEAD-Gal4/YAP UAS-luciferase luminescence; inhibition, % at 9.12 µM; 640,000 compounds, 1.4% hits; AID 1259422; in the data active = inhibition above about 32%;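 also: 0% = median of test compound wells and 100% = reference inhibitor wells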
FBW7 activator: activators of human E3 ligase FBW7 | Q969H0 | AlphaScreen FBW7–phospho-cyclin E peptide binding, activator screen | 650,000 compounds, 0.13% hits | normalized activity (activation), % at 26.1 µM; in the data active = normalized activity above about 1.9%;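 also: purified mutant Fbw7 with reduced substrate affinity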
MITF inh: inhibitors of human MITF. O75030. AlphaScreen MITF homodimerization, bead proximity signal. inhibition, % at 2.6 µM. 650,000 compounds, 0.91% hits; in the data active = inhibition above about 50%;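 also: 0% = vehicle wells with protein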
MITF inh conf: human MITF inhibition, confirmation. shares compounds with MITF inh. AlphaScreen MITF homodimerization, biotin/His-MITF beads. inhibition, % at 2.6 µM. 4,700 compounds, 16% hits;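 active = inhibition above a cutoff derived from the DMSO control wells, cut at about 28% in these data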;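 also: 0% = MITF dimer wells with DMSO only; inhibitors lower the bead chemiluminescence by keeping MITF from dimerizing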
AS interf DR: AlphaScreen optical interference, dose response counter-screen. shares compounds with MITF inh. AlphaScreen optical interference counterscreen, cell-free. IC50, µM. 480 compounds, 6% hits. AID 1259373; call rule not given here
AlphaScreen intf2: counter-screen: compounds optically interfering with AlphaScreen | AID 1259376 | 4,700 compounds, 7.6% hits | LysRS AlphaScreen counterscreen, signal interference, triplicate | shares compounds with MITF inh | inhibition, % at 2.6 µM;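 active = inhibition above a cutoff derived from the DMSO control wells, cut at about 30% in these data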
Numbers without * were called inactive; · = no result shown; ! = not confirmed by another sample.

SMILES	GPR151 activ	TEAD-YAP inh	FBW7 activator	MITF inh	MITF inh conf	AlphaScreen intf2	others
Cc1cccc(CN2CCN(Cc3ccccc3Cl)CC2)c1	0	-2	0	51*	10	15
O=[N+]([O-])c1ccc(N(CCO)CCO)c2nonc12	0	13	0	1	·	·
COc1ccc(CCNCc2ccc(OC)cc2)cc1	-1	8	0	21	·	·
COc1ccc(CN2CCN(Cc3cccc(Br)c3)CC2)cc1Br	2	-1	0	76*	12	1
COc1cccc([C@@H]2CCN(CC(=O)Nc3cc(Cl)ccc3OC)C[C@H]2O)c1	0	5	0	11	·	·
COc1ccc(CN2CCN(Cc3ccccc3Cl)CC2)cc1Br	0	-10	0	78*	-4	4
CCCCC[C@H]1C(=O)O[C@H](C)[C@H](NC(=O)c2cccc(NC=O)c2O)C(=O)O[C@@H](C)[C@@H]1OC(=O)CC(C)C	2	52*	0	-3	·	·
COc1ccc(OC)c(/C=C/c2nc3ccccc3c(=O)n2-c2ccc(C)cc2)c1	0	-5	0	-1	·	·
COc1ccc(NC(C)=O)cc1NC(=O)c1cccn(Cc2ccc(Cl)cc2)c1=O	0	0	0	19	·	·
COc1ccc(CN2CCN(Cc3cccc(Cl)c3)CC2)cc1Br	-1	4	0	68*	39*	2	AS interf DR=>6.1
CCC(C)N1CCN(Cc2cc(OC)ccc2OC)CC1 (stereo unspecified)	1	-7	0	57*	-2	3
COC(=O)C1=C(N)OC2=C(C(=O)CCC2)C12C(=O)N(C)c1ccccc12 (stereo unspecified)	1	7	0	6	·	·
CCOCCCNc1cnn(C23CC4CC(CC(C4)C2C(=O)O)C3)c(=O)c1Cl (stereo unspecified)	1	5	0	0	·	·
COc1ccc(-n2c(/C=C/c3ccc(SC)cc3)nc3ccccc3c2=O)cc1Cl	-1	-4	0	-4	·	·
N=C1c2ccccc2CN1c1ccccc1	-1	11	0	-7	·	·
COc1cc(Br)c(CN2CCN(CCO)CC2)cc1OC	-1	-5	0	16	·	·
O=C1NC(=O)C(CCc2ccccn2)(CCc2ccccn2)C(=O)N1	-1	6	0	-14	·	·
O=P1(Oc2ccccc2)NCCCO1 (stereo unspecified)	-1	-2	0	9	·	·
Cc1ccc(S(=O)(=O)NCCC(=O)Nc2ccc(Br)cc2C(=O)c2ccccc2)cc1	0	-1	1	13	·	·
COc1cccc(CN2CCN(C(=O)COc3ccc(C)cc3)CC2)c1	-1	-14	0	34	·	·
CCOC(=O)C1=C(C)NC(C)=C2C(=O)Oc3ccccc3C12 (stereo unspecified)	1	0	0	-3	·	·
COc1ccc(CN2CCN(c3ccc(F)cc3)CC2)c(OC)c1	-1	1	0	23	·	·
COc1ccc(CC2NCCc3cc(OC)c(OC)cc32)cc1OC (stereo unspecified)	-1	-1	0	84*	101*	4	AS interf DR=3.4*
CN(C)CC1(O)C2CN3CCN(C2)CC1(C)C3 (stereo unspecified)	-1	4	0	5	·	·
O=C(CF)NC(NC(=S)Nc1cccc(C(=O)O)c1)C(Cl)(Cl)Cl (stereo unspecified)	1	8	0	11	·	·
SMILES	GPR151 activ	TEAD-YAP inh	FBW7 activator	MITF inh	MITF inh conf	AlphaScreen intf2	others
COc1ccccc1-n1c(/C=C2/C(=O)Nc3ccccc32)nc2ccccc2c1=O	1	4	0	12	·	·
CCOC(=O)C1C2NC(=S)N(c3ccc(CC)cc3)C1(C)Oc1c(OCC)cccc12 (stereo unspecified)	-1	5	0	54*	42*	27	AS interf DR=>5.5
COc1ccc(CN2CCN(C(=O)COc3ccc(Cl)cc3)CC2)cc1OCc1ccccc1	1	9	0	59*	3	11
C[N+]1(C)CCC(OC(=O)C(c2ccccc2)c2ccccc2)CC1	-1	3	0	-9	·	·
Cc1ccc(C)c(CN2CCN(C)CC2)c1	1	4	0	62*	2	4
Cc1ccc(CN2CCN(Cc3ccccc3C)CC2)cc1	0	14	0	56*	-12	-5
COc1ccc(CN2CCN(Cc3ccc(Cl)cc3)CC2)cc1Br	-1	12	0	80*	6	7
Fc1cccc(CN2CCN(Cc3ccccc3F)CC2)c1	0	-1	0	70*	7	-6
COc1cc(CN2CCN(C(=O)COc3ccccc3)CC2)cc(OC)c1OC	0	-4	0	44	·	·
Cc1ncccc1C(=O)N1CCC[C@@H]2CN(CCC(C)C)CC[C@H]21	0	21	0	9	·	·
O=P(O)(O)C(Cl)(Cl)P(=O)(O)O	1	-7	0	77*!	63*	-7
COc1cc(OC)c(OC)cc1CN1CCN(C(C)C)CC1	-2	7	0	68*	4	3
CCN(CC(=O)Nc1ccc(C#N)c(Cl)c1)CC(=O)Nc1c(F)cccc1F	3	0	0	4	·	·
Cc1ccc(CN2CCN(Cc3ccc(Cl)cc3)CC2)cc1	-1	-7	0	83*	-6	-5
COc1ccc(CN2CCN(Cc3ccccc3Br)CC2)cc1Br	0	-7	0	75*	4	2
COc1ccc(CN2CCN(C(=O)COc3ccccc3)CC2)cc1OC	0	4	0	44	·	·
Fc1ccc(F)c(CN2CCN(Cc3ccccc3)CC2)c1	4	-2	0	-2	·	·
COc1ccc(-n2c(/C=C/c3ccccc3)nc3ccccc3c2=O)cc1	1	7	0	-3	·	·
COc1ccc(CN2CCN(Cc3cccc(C)c3)CC2)cc1Br	-1	0	0	70*	21	8
COc1ccc(CCNCc2cc(OC)c(OC)c(OC)c2)cc1OC	-1	13	0	41	·	·
CCCCOc1ccc(CN2CCN(CCO)CC2)cc1	-1	-9	0	4	·	·
COc1ccccc1CN1CCN(Cc2ccccc2)CC1	0	-7	0	88*	9	11
O=C1NC(=O)C(=Cc2ccc(Br)o2)C(=O)N1	2	-1	0	63*	·	·
COc1cccc(CN2CCN(C(=O)COc3cccc(C)c3)CC2)c1	1	0	0	57*	-4	3
C[n+]1ccc(-c2cc[n+](C)cc2)cc1	2	6	0	65*	6	13
COc1ccc(CN2CCN(C(C)C)CC2)c(OC)c1	0	2	0	71*	7	16
CCN(CC)c1ccc(N=Cc2c(O)[nH]c(=O)[nH]c2=O)cc1	-1	15	0	66*	·	·

From PubChem
